Consider 40 molecules from PubChem BioAssay (EPA / NIEHS).

Molecules are shown by their SMILES. Records with an inconclusive call do not appear. Active and inactive are the calls of the source. The calls were made as follows: active = hit-call score of the fitted dose curve at least 0.9, where 1 is the maximum; inconclusive = response in the unintended direction; inactive = score below 0.9.

The nature of this assay: TOX21_p53_BLA_p2_viability: Viability Assessment in the Tox21 HCT-116 p53 Agonism Beta-lactamase Assay, Phase 2 (AID 2283591).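 Also: compound exposure lasted 16 h at 37 °C; actives lower the ATP signal meaning cytotoxicity.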 The source says:
TOX21_p53_BLA_p2 is a cell-based, single-readout assay that uses HCT116, a human intestinal cell line, […] in a 1536-well plate.TOX21_p53_BLA_p2_viability is an assay readout measuring cellular ATP content and detected with CellTiter-Glo Luciferase-coupled ATP quantitation.TOX21_p53_BLA_p2_viability used a type of viability reporter where loss-of-signal activity can be used to understand changes in the cell viability. Furthermore, this assay endpoint can be referred to as a secondary readout, because this assay has produced multiple assay endpoints where this one serves a viability function. To generalize the intended target to other relatable targets, this assay endpoint is annotated to the cell cycle intended target family, where the subfamily is cytotoxicity.
Thawing Method: Place 14 mL of pre-warmed thaw medium into a 15 mL of conical tub. Remove the vial of cells to be thawed from liquid nitrogen and thaw rapidly by placing at 37C in a water bath with gentle agitation for 1-2 minutes. Decontaminate the vial by wiping with 70% ethanol before opening in a biological safety cabinet. Transfer the vial contents drop-wise into 14 mL of thaw medium in a sterile 15-mL conical tub. Centrifuge cells at 900 rpm for 4 minutes and resuspend in thaw medium. Transfer contents to the T75 tissue culture flask containing Thaw Medium and place flask in a humidified 37C/5% CO2 incubator. Switch to growth medium at first passage.Propagation Method: Aspirate medium, rinse once in DPBS, add 0.25% Trypsin/EDTA and swirl to coat the cell evenly. Add an equal volume of Growth Medium to inactivate Trypsin after 2-3 minutes incubation at 37C. Centrifuge cells at 900 rpm for 4 minutes and resuspend in growth medium. Cell should be passage or fed at least twice a week.Assay Protocol: Harvest cells from culture in growth medium and resuspend in assay medium. 2.2 Dispense 4000 cells/5 uL/well into 1536-well black/clear bottom plates using a Multidrop dispenser. After the cells were incubated at 37C for 5 hours, 23 nL of compounds dissolved in DMSO were transferred to the assay plate by a PinTool resulting in a 217-fold dilution. Incubate the plates for 16 hours at 37C, 5% CO2. Add 1 uL of 6X LiveBLAzer FRET B/G (CCF4-AM) Substrate Mixture to each well using a BioRAPTR dispenser and incubate the plates at room temperature for 2 hours. Measure fluorescence intensity at 460 and 530 nm emission and 405 nm excitation by an Envision detector. Data is expressed as the ratio of 460nm/530nm emissions. Add 4 uL of Cell-titer Glo to each well using BioRAPTR and incubate the plates at room temperature for […]. For cell viability readout that measures cytotoxicity, 4 ul/well of CellTiter-Glo reagent was added into the assay plates using a Flying Reagent Dispenser. After 30 min incubation at room temperature, the luminescence intensity in the plates was measured using a ViewLux plate reader.
Take `CCCN[C@H]1CCc2nc(N)sc2C1`: the call was inactive.
As for `C=CCn1cc[n+](C)c1`, the molecule was classed as inactive.
As to `N#Cc1ccc(C(=O)O)cc1`, the result was inactive.
In the case of `Cc1ccc(/C(=C\CN2CCCC2)c2cccc(/C=C/C(=O)O)n2)cc1`, the outcome was inactive.
The same measure, in the same setting: with `CC(=O)NCCCS(=O)(=O)O` the entry was “inactive”; with `CN1C(C(=O)Nc2ccccn2)=C(O)c2ccccc2S1(=O)=O`, “inactive”; with `CCC(C)O` (stereo not given), “inactive”.
On the same count and under the same terms, with `O=C(OC1C[C@H]2CC[C@@H](C1)[N+]21CCCC1)C(O)(c1ccccc1)c1ccccc1` (stereo not given in full) the entry was “inactive”; with `NCCS(=O)(=O)O`, “inactive”; with `O=C[C@H](O)[C@@H](O)[C@@H](O)[C@H](O)CO`, “inactive”.
In the case of `CO[C@@H]1[C@@H](O[C@@H]2O[C@H](C)[C@@H](O[C@H]3C[C@@](C)(O)[C@@H](OC(=O)CC(C)C)[C@H](C)O3)[C@H](N(C)C)[C@H]2O)[C@@H](CC=O)C[C@@H](C)C(=O)/C=C/C2OC2C[C@@H](C)OC(=O)C[C@H]1OC(C)=O` (stereo not given in full), the molecule was called inactive.
The same measure, in the same setting: with `NC(=O)c1ccccc1N` the entry was “inactive”.
Same read-out and setting: with `Cc1cc(C)cc(N)c1` the entry was “inactive”; with `COc1cc(C(=O)NCc2ccc(OCCN(C)C)cc2)cc(OC)c1OC`, “inactive”.
As for `NC(=O)c1ccncc1`, the result was inactive.
Still for that read-out and setting: as for `C=C(C)C(=O)OCCN(CC)CC`, the entry is “inactive”.
The same measure, in the same setting: as for `COc1cc([C@H]2Oc3cc([C@H]4Oc5cc(O)cc(O)c5C(=O)[C@@H]4O)ccc3O[C@@H]2CO)ccc1O`, the entry is “inactive”; as for `CC(C)[C@H](N)C(=O)OCCOCn1cnc2c(=O)[nH]c(N)nc21`, “inactive”.
Still for that read-out and setting: with `Nc1ccc(C(=O)Oc2ccccc2)c(O)c1` the entry was “inactive”; with `COc1cc(/C=C/C(=O)O[C@H]2CC[C@]34C[C@]35CC[C@]3(C)[C@@H]([C@H](C)CCC=C(C)C)CC[C@@]3(C)[C@@H]5CC[C@H]4C2(C)C)ccc1O`, “inactive”.
As for `NC(=O)C1c2ccccc2CCc2ccccc21`, the molecule was classed as inactive.
On the same count and under the same terms, with `C=CCSCC1Nc2cc(Cl)c(S(N)(=O)=O)cc2S(=O)(=O)N1` (stereo not given) the entry was “inactive”.
The same measure, in the same setting: as for `CC[C@@]1(O)C(=O)OCc2c1cc1n(c2=O)Cc2cc3c([N+](=O)[O-])cccc3nc2-1`, the entry is “inactive”.
Still for that read-out and setting: with `Cn1c(N)c(N=O)c(=O)n(C)c1=O` the entry was “inactive”; with `CC(C)CN(C[C@@H](O)[C@H](Cc1ccccc1)NC(=O)O[C@H]1CO[C@H]2OCC[C@H]21)S(=O)(=O)c1ccc(N)cc1`, “inactive”.
As to `CCCCC(CC)CN1CN(CC(CC)CCCC)CC(C)(N)C1` (stereo not given), the molecule was called inactive.
In the case of `CC(O)[C@@H]1NC(=O)[C@H](CCCCN)NC(=O)[C@@H](Cc2c[nH]c3ccccc23)NC(=O)[C@H](Cc2ccccc2)NC(=O)[C@@H](NC(=O)[C@H](N)Cc2ccccc2)CSSC[C@@H](C(=O)N[C@H](CO)[C@@H](C)O)NC1=O` (stereo not given in full), the molecule was classed as inactive.
On the same count and under the same terms, as for `C[C@@H](O)[C@H]1C(=O)N2C(C(=O)[O-])=C(SC3Cn4cnc[n+]4C3)[C@H](C)[C@H]12` (stereo not given in full), the entry is “inactive”; as for `OCCOCCOCCOCCOCCO`, “inactive”.
Take `SC1CCCCC1`: the molecule was classed as inactive.
As to `COc1cc2[nH]c(C)c(CCN3CCN(c4ccccc4)CC3)c2cc1OC`, the result was inactive.
Same read-out and setting: as for `N[C@@H](CSSC[C@H](N)C(=O)O)C(=O)O`, the entry is “inactive”; as for `C=CCN1C(=O)C(CC(C)C)NC1=S` (stereo not given), “inactive”.
`S=C1NC=NC2N=CNC12` (stereo not given): the AC50 is 2.15 µM (active).
As for `OC[C@H]1O[C@H](O[C@H]2O[C@H](CO)[C@@H](O)[C@H](O)[C@H]2O)[C@H](O)[C@@H](O)[C@@H]1O`, the molecule was called inactive.
The same measure, in the same setting: as for `CNC(=O)C[C@@H](N)C(=O)N[C@@H](C(=O)N[C@@H]1C(=O)N2[C@@H]1SC(C)(C)[C@@H]2C(=O)O)c1ccc(O)cc1`, the entry is “inactive”; as for `COc1cc(OC)c(C(=O)CCCN2CCCC2)c(OC)c1`, “inactive”.
On the same count and under the same terms, with `CC(=O)Oc1ccc(C2(c3ccc(OC(C)=O)cc3)Oc3ccccc3NC2=O)cc1` the entry was “inactive”.
For the molecule `Oc1c(I)cc(I)c2cccnc12`, the AC50 was 10.6 µM (active).
For the molecule `CC(=O)OCC(=O)[C@@]1(OC(C)=O)[C@@H](C)C[C@H]2[C@@H]3C[C@H](F)C4=CC(=O)C=C[C@]4(C)[C@@]3(F)[C@@H](O)C[C@@]21C`, the molecule was classed as inactive.

What is called AC50 is the midpoint of the concentration-response curve, whichever way the signal moves.
